Screening results as filed in PubChem BioAssay.
CYP2C9 act – human CYP2C9 activators, primary screen, biochemical, luminescence | AID 1024, 2008 | activation factor at 5 µM | recombinant CYP2C9, luciferin-H conversion; hits give high values; factor 1 = untreated enzyme, 0 = blocked | Cytochrome P450 2C9 (Homo sapiens), P11712 | 1.4% of 96,000 active;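 active means activation factor of 2 or more for CYP2C9 at a 5 µM dose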;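 further: 0 = sulfaphenazole-blocked wells and 1 = vehicle-only wells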
CYP2C19 inhib – blockers of cytochrome P450 2C19 activity – biochemical, luminescence, ADME assay, primary screen. AID 778, 2007. inhibition, % at 5 µM. CYP2C19 Supersomes, luciferin-H EGE luminescence, 30 min. P33261. 21% of 96,000 active;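 active means CYP2C19 inhibition above a set limit at 5 µM in the primary screen, cut at about 50% in these data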;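 further: plate controls were negative control wells for no effect and 2.5 mM tranylcypromine positive control for full effect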
PLAP act – PLAP enzyme activators, biochemical, luminescence, HTS. purified PLAP enzyme, luminescent substrate read-out; hits give high values. 1.2% of 96,000 active. AID 696, 2007. activation fold at 20 µM. Alkaline phosphatase, placental type (Homo sapiens), P05187; in the data active means activation fold above about 2
Target sequence (P05187 whole entry, looked up): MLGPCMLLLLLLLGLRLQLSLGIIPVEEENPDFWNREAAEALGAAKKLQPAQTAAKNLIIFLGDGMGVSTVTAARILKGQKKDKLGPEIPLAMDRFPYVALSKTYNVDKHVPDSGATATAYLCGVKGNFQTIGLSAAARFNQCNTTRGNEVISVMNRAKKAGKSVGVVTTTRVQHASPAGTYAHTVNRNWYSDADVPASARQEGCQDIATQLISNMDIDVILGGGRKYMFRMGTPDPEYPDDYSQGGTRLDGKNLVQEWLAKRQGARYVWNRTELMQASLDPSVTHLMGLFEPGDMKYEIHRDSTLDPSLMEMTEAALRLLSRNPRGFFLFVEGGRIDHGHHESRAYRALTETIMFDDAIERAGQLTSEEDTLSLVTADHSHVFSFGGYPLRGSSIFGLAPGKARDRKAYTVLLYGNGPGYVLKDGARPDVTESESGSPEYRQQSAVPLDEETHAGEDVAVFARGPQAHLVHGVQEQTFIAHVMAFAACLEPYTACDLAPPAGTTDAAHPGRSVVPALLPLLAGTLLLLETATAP
CYP2C9 inhib – blockers of cytochrome P450 2C9 activity – biochemical, luminescence, ADME assay, primary screen | P11712 | CYP2C9 Supersomes, luciferin-H conversion | inhibition, % at 5 µM | 20% of 96,000 active;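 active means blocking of liver enzyme CYP2C9 beyond about 50% at 5 µM, limit read from the data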
CYP2C19 activ – human CYP2C19 activators, primary screen, biochemical, luminescence | Cytochrome P450 2C19 (Homo sapiens), P33261 | activation factor at 5 µM | recombinant CYP2C19, luciferin-H EGE luminescence; hits give high values; 0 = fully inhibited enzyme, 1 = untreated enzyme | 96,000 tested, under 10 active;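 active means activation factor of at least 2 at 5 µM in the primary screen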;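 further: 0 = wells with 2.5 mM tranylcypromine and 1 = vehicle-only wells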
Starred values were filed as active, the others as inactive; . = no result shown. Shown are actives, neighbours in structure and some others; about 31% of the full set was active somewhere.

SMILES	CYP2C9 act	CYP2C19 inhib	PLAP act	CYP2C9 inhib	CYP2C19 activ
N#C/C(=C(\O)Cc1ccccc1)c1nc2ccccc2[nH]1	0.9	7.4	0.9	5.2	0.9
COc1ccc(C2CC(=O)N3C(=C2C#N)SCC3(O)c2ccccc2)cc1 (stereo not given)	0	83.9*	1.1	99.5*	0.2
COc1ccc(OC)c(NS(=O)(=O)c2cc(OC)ccc2OC)c1	0.4	95.5*	1.2	59.2*	0
O=C(CCCN1C(=O)c2ccccc2C1=O)N1CCc2ccccc2C1	0.9	50.5*	1.1	12.7	0.5
CCCN1CCN(C(=O)CN2C(=O)CC(C)(C)S(=O)(=O)c3ccccc32)CC1	1	4.3	1.2	-2.0	1
Nc1cccc(Cl)c1N1CCOCC1	1	10.7	1.1	-0.2	0.9
COC(=O)C1CCN(C(=O)c2ccc(SC)cc2OC)CC1	0.9	99.0*	1.1	12.3	0
O=C1c2ccccc2C(=O)N1CCCc1nc2ccccc2c(=O)n1-c1cccnc1	0.4	47.9	1.4	63.2*	0.5
CCOC(=O)COn1c(=O)c(=O)n(O)c2ccccc21	0.1	99.2*	0.9	89.9*	0
CC1=C(C(=O)N2CCc3ccccc32)C2(CCC(C)CC2)OC1=O (stereo not given)	0.7	30.4	1.1	30.1	0.7
Cc1cc(C)n(CC(O)COc2cccc(OCC(O)Cn3nc(C)cc3C)c2)n1 (stereo not given)	0.7	48.3	1.8	28.6	0.5
CN1C(=O)C(CC(=O)N2CCN(C(c3ccccc3)c3ccccc3)CC2)N(C)C1=O (stereo not given)	1	0.2	1.3	2.0	1
COc1ccc(C(C)C)cc1S(=O)(=O)n1cnc(C)c1	1	5.5	1.2	-0.7	0.9
c1cc(-c2nnc3sc(C4CCCCC4)nn23)ccn1	0.8	88.0*	0.8	20.6	0.1
COc1ccc(CNC(=O)CSCc2cnn(-c3ccccc3)c2-n2cccc2)cc1	0	95.6*	.	98.4*	0
Cc1ccc(CNC(=O)CSc2c3c(nc4cc(Cl)ccc24)CCCC3)o1	0.6	79.5*	1.5	39.4	0.2
CC1(C)Cc2c(sc3c2C2=NCCN2C=N3)CS1	1	-16.0	1.1	-2.6	1.2
Cc1cc(C)c(NC(=O)CSc2nnc(SCC(=O)Nc3c(C)cc(C)cc3C)n2N)c(C)c1	0.9	67.8*	1	14.6	0.3
CCN(CC)c1ccc(-n2c(C)c(C(C)=O)c(C(C)=O)c2C)cc1	0.2	67.2*	1.2	79.7*	0.3
Cc1nn(Cc2c(Cl)cccc2Cl)c(C)c1NC(=O)c1cnn2c(C(F)F)cc(-c3ccccc3)nc12	0.4	26.9	1.1	63.4*	0.7
CCCCc1oc2c(c(=O)c1C)C(=O)CC(c1ccccc1)C2 (stereo not given)	0.2	100.3*	1.6	78.0*	0
O=C(Nc1nccs1)c1ccc(Cl)c(S(=O)(=O)N2CCCCC2)c1	0.5	65.2*	0.9	53.3*	0.3
Cc1ccc(NC(=O)N2CCc3ccccc3C2)cc1	0.9	92.9*	1	11.6	0.1
O=C(Nc1ccccc1)O/N=C(\c1ccccc1)c1ccccn1	0.4	24.4	1.1	61.1*	0.8
Cc1ccn2cc(CNC(=O)c3ccc(Br)o3)nc2c1	0.7	35.1	1.4	26.0	0.6
SMILES	CYP2C9 act	CYP2C19 inhib	PLAP act	CYP2C9 inhib	CYP2C19 activ
CCOC(=O)c1c(C)nc2c(C#N)cnn2c1C	1.1	62.7*	1	-7.2	0.4
CCOC(=O)Cc1csc(NC(=O)c2ccc(Br)o2)n1	0.4	44.9	1.1	59.9*	0.6
Cc1cc(NCCC(C)C)n2nc(C)c(-c3ccccc3)c2n1	0.7	0.2	1	26.9	1
CCOC(=O)C1CCN(Cc2cnc(Oc3ccc(C(C)(C)C)cc3)s2)CC1	0.6	39.8	1.3	36.6	0.6
CCO/C=N/c1c(C#N)c2c(c(=S)n1C)COC(C)(C)C2	0.5	66.3*	1.1	48.9	0.3
CCOC(=O)C1=C(C)NC(SCC(=O)O)=C(C#N)C1c1ccco1 (stereo not given)	0.6	-1.9	1	41.2	1
O=S(=O)(NCC1CCCO1)c1ccc2oc3ccc(S(=O)(=O)NCC4CCCO4)cc3c2c1 (stereo not given)	0.5	2.3	1.5	52.5*	1
CC1CN(C2CCCCC2)c2nc3c(c(=O)[nH]c(=O)n3C)n2C1 (stereo not given)	0.4	6.7	1.4	55.7*	0.9
COc1cc(C2C(C#N)=C(N)Oc3n[nH]c(C)c32)cc2c1OCO2 (stereo not given)	0.4	54.8*	2*	63.0*	0.5
O=C(COc1ccccc1)c1cn(CC(=O)N2CCOCC2)c2ccccc12	0.3	33.8	1.4	70.7*	0.7
Cc1ccc(C)c(C(=O)C(C)OC(=O)c2cccn2C)c1 (stereo not given)	0.8	9.4	0.7	20.8	0.9
COc1ccc(CCN2C(=O)CC(NCCc3ccc(S(N)(=O)=O)cc3)C2=O)cc1OC (stereo not given)	0.7	3.7	1.5	29.8	1
COc1ccc(CN2CCOCC2)c(C)c1C	1	37.4	1	-2.0	0.6
C=CCn1c(SCC(=O)Nc2cc(C)cc(C)c2)nnc1-c1cnccn1	1	3.5	0.9	-3.3	1
CCN(CC)CCCNC(=O)c1nn(-c2cccc(OC)c2)c(=O)c2ccccc12	0.7	-7.4	1	29.3	1.1
Cc1cc(NS(=O)(=O)c2ccc(NC(=O)CCCOc3ccccc3)cc2)no1	1	1.0	1.1	-3.7	1
c1ccc(OCc2nn3c(-c4ccco4)nnc3s2)cc1	0.5	67.0*	0.9	49.3	0.3
CCc1ccc(NC(=O)CN(c2cccc(C)c2)S(C)(=O)=O)cc1	0.6	41.7	0.8	39.0	0.6
COC(=O)C1=C(C)N=C2SCCC(=O)N2C1c1ccc(C(=O)OC)cc1 (stereo not given)	0.5	88.3*	1	54.6*	0.1
COc1ccc(C2(CNC(=O)/C=C\c3ccco3)CCCC2)cc1OC	0.6	28.5	1.4	35.5	0.7
CC(C)n1c(C(=O)OCC(=O)NCc2ccc3c(c2)OCO3)cc2sccc21	0.1	41.8	1	86.2*	0.6
O=C(c1oc(=O)c2ccccc2c1-c1ccccc1)N1CCN(C2CCCCC2)CC1	0.3	99.0*	1.4	69.5*	0
O=C1CC(NCc2ccco2)C(=O)N1CCc1ccccc1 (stereo not given)	1	48.0	1.2	2.1	0.5
CCN(CC(=O)Nc1ccc(S(N)(=O)=O)cc1)S(=O)(=O)c1cc(C)ccc1OC	0	-5.2	1.1	96.6*	1.1
CCC(C)NC(=O)C(Cc1ccccc1)NS(=O)(=O)c1cccc2nsnc12 (stereo not given)	0.9	8.7	0.9	14.8	0.9
COc1ccc(OCC(=O)NCc2cccnc2)cc1	0.7	58.1*	0.8	30.5	0.4
